{"source": "PubChem BioAssay AID720628", "about": "(The Scripps Research Institute Molecular Screening Center, 2013)", "note": "The list shows a part of the results. Active and inactive are the calls of the source.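 How the source made its calls: active means inhibition above the campaign cutoff, the mean of compounds within control limits plus 3 SD (cut at about 14% in these data); inactive means the rest.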", "data": [{"target": "Fibrinogen beta chain (Homo sapiens) (UniProt P02675)", "sequence (P02675 whole entry, looked up)": "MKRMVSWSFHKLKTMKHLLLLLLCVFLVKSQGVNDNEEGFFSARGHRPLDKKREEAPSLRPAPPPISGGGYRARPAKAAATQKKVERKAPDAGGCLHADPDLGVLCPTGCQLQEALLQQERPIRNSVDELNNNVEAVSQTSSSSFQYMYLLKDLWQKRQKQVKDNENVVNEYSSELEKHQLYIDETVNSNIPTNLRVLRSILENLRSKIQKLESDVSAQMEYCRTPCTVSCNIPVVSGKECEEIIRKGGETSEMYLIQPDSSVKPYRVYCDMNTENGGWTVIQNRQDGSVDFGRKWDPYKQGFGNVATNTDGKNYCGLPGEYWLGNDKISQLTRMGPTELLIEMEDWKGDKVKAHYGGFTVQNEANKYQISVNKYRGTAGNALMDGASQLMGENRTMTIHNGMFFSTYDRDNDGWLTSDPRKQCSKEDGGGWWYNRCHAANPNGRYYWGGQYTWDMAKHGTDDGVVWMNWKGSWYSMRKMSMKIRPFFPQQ", "test": "inhibitors of Tn7 peptide binding to fibrin DD(E), confirmation, biochemical, fluorescence polarization, human fibrin, Tn7 probe (AID 720628);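 further: 100% = median FP of high control wells holding Aha-Tn7 inhibitor peptide; displacers lower polarization since freed probe rises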", "conditions": "FP displacement of TRITC-Tn7 peptide from DD(E); at 8.3 µM; hits give high values; 0% set at plate's compound-well median", "values": [{"smiles": "COc1ccc(-c2nc(CCNC(=O)c3ccc(Br)o3)cs2)cc1", "inhibition": "1.25% (inactive)"}, {"smiles": "O=C(Nc1ccon1)c1sc2ccccc2c1Cl", "inhibition": "6.87% (inactive)"}, {"smiles": "OC(c1ccccc1)c1nc(-c2cnc3ccccc3c2)cs1", "note": "(configuration not stated)", "inhibition": "7.29% (inactive)"}, {"smiles": "O=C(COC(=O)/C=C/c1ccc(OC(F)F)cc1)NC1CCCCC1", "inhibition": "6.98% (inactive)"}, {"smiles": "Cc1cc2nc3c(=O)[nH]c(=O)nc-3n(C[C@H](O)[C@H](O)[C@H](O)CO)c2cc1C", "inhibition": "53.3% (active)"}, {"smiles": "COc1ccc(N=Nc2c(-c3ccc(OC)cc3)[nH]oc2=O)cc1", "inhibition": "-2.03% (inactive)"}, {"smiles": "C#CCNc1ccc(C(=O)OCC)cc1", "inhibition": "19.9% (active)"}]}]}
